# Sampled rows, rich in hits. Any-hit rate of the full collection: about 11%.
# HEK293 tox: Cytotoxic Profiling in HEK 293 Cell Line of Diverse Libraries Using Quantitative High-Throughput Screening | 94,000 compounds, 6.6% hits | Potency, µM (top dose mostly 115 µM), inactives show at the highest dose activity change, negative = cytotoxicity, most hits filed as inhibitors | HEK 293 viability, ATP luminescence (CellTiter-Glo), 48-72 h; note: nearly all actives have a fitted effect of over 60% in size
#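 Cells seeded first (HEK 293, 250 cells/well), then compound added by pintool. Incubation ran 48 or 72 hr at 37 degree Celsius. CellTiter-Glo was added and luminescence imaged after 10 min at room temperature.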
# NIH3T3 tox: Cytotoxic Profiling in NIH 3T3 Cell Line of Diverse Libraries Using Quantitative High-Throughput Screening. NIH 3T3 viability, CellTiter-Glo ATP luminescence, 48-72 h. Potency, µM (series often up to 96.7 µM), without a hit: at the top dose activity change, negative = cytotoxicity, hits mostly inhibitors. 94,000 compounds, 4.3% hits; note: nearly all actives have a fitted effect of over 55% in size
#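 Viability of NIH 3T3 cells after 48 or 72 hr compound treatment at 37 °C was assessed by CellTiter-Glo, with luminescence imaged following a 10 min room-temperature step.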
# FLuc inh: Firefly luciferase inhibition profiling of diverse chemical library using quantitative high-throughput screening | Luciferin 4-monooxygenase (Photinus pyralis), P08659 | purified P. pyralis luciferase, luminescence, biochemical | Potency, µM (series often up to 115 µM), hits mostly inhibitors | 76,000 compounds, 2.5% hits | AID 1347043, 2019; note: nearly all actives have a fitted effect of over 65% in size
#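 Inhibitors were tested against purified firefly luciferase in a biochemical, low-substrate format (both substrates at 10uM) and luminescence measured with a CCD imager.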
# NPR1 antag: Natriuretic polypeptide receptor (hNpr1) antagonism - Primary qHTS; HEK293 hNpr1 GloSensor cGMP, ANP-stimulated luminescence; 76,000 compounds, 1.6% hits; Atrial natriuretic peptide receptor 1 (Homo sapiens), P16066; Potency, µM (titrated, usually from 46.3 µM), for inactives: at the highest dose activity change, negative = inhibition, most hits filed as inhibitors; calls by dose curve; note: nearly all actives have a fitted effect of over 60% in size
#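 Compound pre-incubated 30 min at room temperature on GloSensor-loaded HEK293 cells stably carrying hNpr1 and the pGS-40F cGMP biosensor. Stimulation uses hNppA at 0.1 nM final; luminescence is taken at baseline and 20 min post-agonist.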
# The depositor's hits bear a star; i = inactive; ? = inconclusive; . = no result given; ! = a repeat was not active; [ ] = another dose, or the depositor's remark. Unless noted, calls come from the whole dose curve; as a rule, active = well fitted curve in the direction sought with a large enough effect; inconclusive = small, poorly fitted or top-dose-only effect, or another doubt; inactive = no such curve, though single readings can be large; an effect the other way counts as inactive or inconclusive. % is set by controls: 0 for no effect and ±100 for the full control effect; potency is the fitted concentration of half-maximal effect.
SMILES,HEK293 tox,NIH3T3 tox,FLuc inh,NPR1 antag
CCOc1ccc2c(n1)CCN(C(=O)Nc1ccccc1OCC)C2,?,?,?,0.0%
Cc1noc(C)c1-c1cc2cc(C(C)C)oc2c(-c2ccc(CO)cc2)n1,?,?,i,-7.4%[70.6 µM]
O=C(Nc1ccccc1)NC1CCN(Cc2cccc(-c3cccs3)c2)CC1,20µM*!,14.1µM*,.,.
COCCNC(=O)[C@@H]1Cc2cn(Cc3nccn3C)c3cccc(c23)[C@H](CC(C)C)N1,39.8µM*,-21.6%[174 µM],i,4.2%[70.6 µM]
Oc1ccc(NCCN2CCCC2)cc1,?,44.7µM*,.,.
COc1ccccc1-c1cc2[nH]ccc2c(C(=O)NCc2c(C)cc(C)[nH]c2=O)n1,?,?,i,-4.0%[70.6 µM]
Cc1ccccc1CN1CC2(COCC1=O)CN(c1ccc(C(F)(F)F)cn1)C2,89.1µM*,?,i,-0.9%[70.6 µM]
COc1ccccc1Nc1ncc2c(n1)CN(C(=O)c1cccc(O)c1)CCN2,100µM*,-3.0%[138 µM],i,-26.0%[70.6 µM]
Cc1ccc(-c2ccc(C(=O)NCCCn3ccnc3C(C)C)cn2)cc1C,39.8µM*,?,?,-4.6%
COc1ccccc1C(=O)N1CCCn2nc(C)c(-c3ccccc3-c3ccccc3)c21,89.1µM*,?,i,-1.0%[70.6 µM]
CNC(=O)c1cc(-c2ccccc2F)cc2c1OCCN2Cc1cccnc1,89.1µM*,?,i,-28.0%[70.6 µM]
O=C([C@H]1CCCN1C(=O)c1ccccc1Cl)N1CCCC(c2nc3ccncc3[nH]2)C1 (stereo not given in full),0.4%,-18.9%,.,.
COc1cccc(CN2CCOC3(CCN(Cc4ccc(Cl)cc4)CC3)C2=O)c1,?,?,i,?
Cc1ccc(S(=O)(=O)N(C)C2CCOc3ccccc32)cc1 (stereo not given),100µM*,?,i,-2.7%[70.6 µM]
COc1cccc(-c2cccc(C(=O)N3CCN(C(=O)c4ccccc4Cl)CC3)c2)c1,?,-25.4%,.,.
O=C(c1ccc(C(F)(F)F)cc1)N1CCC2(C1)C(=NC1CCCCC1)NC(=O)N2c1cccnc1 (stereo not given),i,-2.0%,.,.
C[S+](=O)([O-])c1cccc(-c2nnc3ccc(C(=O)NCCCc4ccccc4)cn23)c1,-13.9%,-24.4%,.,.
Cc1ccccc1Nc1cnc2ccc(-c3cccc(CO)c3)nn12,79.4µM*,?,i,-2.6%[70.6 µM]
O=C(CN1CCCc2nc(-c3ccncc3)ncc2C1=O)NCCN1CCOCC1,-4.3%,-0.7%,i,-21.1%
Cn1cc(C(NS(=O)(=O)c2cccc3c2OCCO3)C2CC(O)C2)cn1 (stereo not given),-27.4%,-0.9%,i,-1.6%
Cc1nc(-c2ccc(F)cc2)n(Cc2ccc(F)c(F)c2)c(=O)c1CCO,?,?,i,-23.3%
Cc1nn(-c2ccccc2)c2c1C(C(C)C)N(C1CCN(C(=O)c3ccccn3)C1)C2=O (stereo not given),44.7µM*,-21.5%,.,.
COc1ccc(-c2noc([C@@H]3C[C@H](NS(=O)(=O)c4ccc(C)cc4)CN3C)n2)cc1,?,?,i,-24.6%[70.6 µM]
COC1CCN(C(=O)Cc2c[nH]c3ncc(-c4cnn(C)c4)cc23)CC1,?,44.7µM*,i,5.7%[70.6 µM]
O=C(NCc1ccc(F)cc1)C1c2ccccc2C(=O)N(Cc2ccccc2)C12CCCC2 (stereo not given),39.8µM*,35.5µM*,i,-11.9%
SMILES,HEK293 tox,NIH3T3 tox,FLuc inh,NPR1 antag
CN1CCN(c2nc3c(c(=O)[nH]2)CCN(Cc2ccccc2C(F)(F)F)CC3)CC1,79.4µM*,-29.6%,i,-1.5%
CS(=O)(=O)N1CCC(OC2CCN(C(=O)Nc3ccc4c(c3)OCCO4)CC2)CC1,-3.2%,-5.7%,35.5µM*,0.9%
O=C1N(CCc2ccccc2)CCOC12CCN(Cc1ccc(F)c(Cl)c1)CC2,79.4µM*,44.7µM*,i,?
CCC(=O)N1CCN(c2nc3c(s2)CC(C(=O)Nc2cccc(C)c2C)CC3)CC1 (stereo not given),39.8µM*,?,i,-20.1%
CCC1C(=O)NCCN1Cc1cn(-c2cccc(F)c2)nc1-c1ccc(C)o1 (stereo not given),?,?,28.2µM*,-7.3%
CN1C(=O)N(CCc2ccccc2)C(=O)C12CCN(Cc1cccn1-c1ccccn1)CC2,-11.4%,1.8%,i,-8.3%
